Measurements taken from paper PMC7862700, “An all-to-all approach to the identification of sequence-specific readers for epigenetic DNA modifications on cytosine”.

Tests used:
Assay in all cases: DAPPL (digital affinity profiling via proximity ligation, sequencing); 10 mM Tris-HCl pH 7.5, 50 mM NaCl, 1 mM DTT, 4% glycerol, room temperature, 30 min; GST-TFs on glutathione beads, 16-mer random dsDNA library, 0.1% formaldehyde crosslink after washing; high values mean tight binding
Settings in all cases: protein: recombinant; tags: N-terminal GST; dsDNA, one strand shown
FLI1 = target: T1, FLI1 (Homo sapiens, UniProt Q01543 1-452)
T1 sequence: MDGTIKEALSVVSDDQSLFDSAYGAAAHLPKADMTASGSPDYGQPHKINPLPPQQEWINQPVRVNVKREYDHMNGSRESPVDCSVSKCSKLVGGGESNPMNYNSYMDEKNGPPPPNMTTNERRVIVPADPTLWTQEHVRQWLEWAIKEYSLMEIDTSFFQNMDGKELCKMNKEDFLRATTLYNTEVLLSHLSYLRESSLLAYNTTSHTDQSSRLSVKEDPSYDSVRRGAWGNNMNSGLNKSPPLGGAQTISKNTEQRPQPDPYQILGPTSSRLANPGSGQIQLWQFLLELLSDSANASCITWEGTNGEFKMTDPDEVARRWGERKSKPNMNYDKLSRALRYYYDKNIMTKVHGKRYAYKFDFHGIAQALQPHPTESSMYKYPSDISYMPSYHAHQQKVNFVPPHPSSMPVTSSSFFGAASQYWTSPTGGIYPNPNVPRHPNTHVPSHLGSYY
Procedure, shortened: (§1)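 Yeast served to express human transcription factors as GST fusions, which were then captured on glutathione beads and labelled with DNA barcodes. Pooled with a tag-only sample, they were incubated with 200 nmole of a 16-mer random double-stranded DNA library for 30 min at room temperature in Tris/NaCl/DTT/glycerol buffer, washed, crosslinked with 0.1% formaldehyde, ligated by proximity, amplified by PCR and sequenced. Dividing each hexamer's read frequency for a factor by its frequency for the tag-only sample gives the binding signal.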

ELK1 = target: T2, ELK1 (Homo sapiens, UniProt P19419 1-428)
T2 sequence: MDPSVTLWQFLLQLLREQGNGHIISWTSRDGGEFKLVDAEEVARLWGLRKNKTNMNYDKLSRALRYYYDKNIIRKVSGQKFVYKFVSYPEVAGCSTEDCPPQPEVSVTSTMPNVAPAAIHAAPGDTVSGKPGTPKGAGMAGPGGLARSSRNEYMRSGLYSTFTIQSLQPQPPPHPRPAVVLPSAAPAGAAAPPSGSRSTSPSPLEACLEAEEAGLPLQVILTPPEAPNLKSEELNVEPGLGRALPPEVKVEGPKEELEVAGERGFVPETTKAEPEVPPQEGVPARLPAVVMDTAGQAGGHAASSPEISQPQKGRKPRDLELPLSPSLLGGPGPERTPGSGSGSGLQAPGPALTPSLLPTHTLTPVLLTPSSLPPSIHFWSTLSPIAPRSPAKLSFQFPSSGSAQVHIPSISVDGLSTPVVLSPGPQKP
Procedure, shortened: as §1

GABPA = target: T3, GABPA (Homo sapiens, UniProt Q06546 1-454)
T3 sequence: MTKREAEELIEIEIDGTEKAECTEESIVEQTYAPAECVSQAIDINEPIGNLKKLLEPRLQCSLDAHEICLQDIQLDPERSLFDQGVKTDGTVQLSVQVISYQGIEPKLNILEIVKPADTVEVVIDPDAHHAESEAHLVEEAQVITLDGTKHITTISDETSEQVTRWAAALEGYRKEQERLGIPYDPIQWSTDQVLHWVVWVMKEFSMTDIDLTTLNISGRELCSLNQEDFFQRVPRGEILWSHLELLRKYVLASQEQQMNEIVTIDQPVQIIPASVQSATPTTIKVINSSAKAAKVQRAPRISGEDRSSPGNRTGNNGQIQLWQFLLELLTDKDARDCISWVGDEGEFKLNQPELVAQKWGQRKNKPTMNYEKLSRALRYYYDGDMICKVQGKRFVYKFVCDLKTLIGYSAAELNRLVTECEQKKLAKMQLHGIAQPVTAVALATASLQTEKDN
Procedure, shortened: as §1

ERG = target: T4, ERG (Homo sapiens, UniProt P11308 1-479)
T4 sequence: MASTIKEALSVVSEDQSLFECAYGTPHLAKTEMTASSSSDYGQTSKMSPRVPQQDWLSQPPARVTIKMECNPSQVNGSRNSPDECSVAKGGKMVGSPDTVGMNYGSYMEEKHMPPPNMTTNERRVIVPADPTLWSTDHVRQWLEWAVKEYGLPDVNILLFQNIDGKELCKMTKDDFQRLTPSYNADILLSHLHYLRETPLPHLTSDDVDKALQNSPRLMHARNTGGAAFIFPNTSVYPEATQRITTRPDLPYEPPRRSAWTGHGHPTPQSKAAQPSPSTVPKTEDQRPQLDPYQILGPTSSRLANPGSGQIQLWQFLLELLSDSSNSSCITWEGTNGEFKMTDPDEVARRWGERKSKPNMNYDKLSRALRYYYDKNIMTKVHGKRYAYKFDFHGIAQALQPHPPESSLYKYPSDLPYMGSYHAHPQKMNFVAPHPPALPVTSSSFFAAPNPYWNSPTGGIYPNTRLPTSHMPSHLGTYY
Procedure, shortened: as §1

ELF1 = ELF1 (Homo sapiens, UniProt P32519 1-619)
ELF1, sequence (P32519 whole entry): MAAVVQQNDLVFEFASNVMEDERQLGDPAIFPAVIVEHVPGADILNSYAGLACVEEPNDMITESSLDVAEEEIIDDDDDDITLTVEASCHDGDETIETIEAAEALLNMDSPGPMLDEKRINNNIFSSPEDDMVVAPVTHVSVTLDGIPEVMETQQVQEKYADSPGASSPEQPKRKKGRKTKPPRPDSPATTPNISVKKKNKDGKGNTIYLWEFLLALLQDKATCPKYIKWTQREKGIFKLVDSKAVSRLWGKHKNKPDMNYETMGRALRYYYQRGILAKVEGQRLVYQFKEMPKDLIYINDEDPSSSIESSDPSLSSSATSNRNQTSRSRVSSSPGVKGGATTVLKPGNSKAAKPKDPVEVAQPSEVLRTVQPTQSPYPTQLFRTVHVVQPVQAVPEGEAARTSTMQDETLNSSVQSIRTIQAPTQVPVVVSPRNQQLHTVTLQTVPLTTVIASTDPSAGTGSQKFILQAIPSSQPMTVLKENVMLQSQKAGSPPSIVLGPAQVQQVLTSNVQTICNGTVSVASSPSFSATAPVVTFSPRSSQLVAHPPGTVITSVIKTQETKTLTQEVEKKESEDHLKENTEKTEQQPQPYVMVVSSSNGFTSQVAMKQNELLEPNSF
Procedure, shortened: as §1

SPIB = SPIB (Homo sapiens, UniProt Q01892 1-262)
SPIB, sequence (Q01892 whole entry): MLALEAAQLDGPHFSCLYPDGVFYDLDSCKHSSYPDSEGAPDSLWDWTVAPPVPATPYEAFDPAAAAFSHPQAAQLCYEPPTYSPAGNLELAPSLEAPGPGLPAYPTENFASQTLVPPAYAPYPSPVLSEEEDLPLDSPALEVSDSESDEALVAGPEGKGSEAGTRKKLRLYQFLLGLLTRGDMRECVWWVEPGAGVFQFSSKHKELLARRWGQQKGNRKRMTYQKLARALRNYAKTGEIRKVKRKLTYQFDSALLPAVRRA
Procedure, shortened: as §1

ELK3 = target: T5, ELK3 (Homo sapiens, UniProt P41970 1-407)
T5 sequence: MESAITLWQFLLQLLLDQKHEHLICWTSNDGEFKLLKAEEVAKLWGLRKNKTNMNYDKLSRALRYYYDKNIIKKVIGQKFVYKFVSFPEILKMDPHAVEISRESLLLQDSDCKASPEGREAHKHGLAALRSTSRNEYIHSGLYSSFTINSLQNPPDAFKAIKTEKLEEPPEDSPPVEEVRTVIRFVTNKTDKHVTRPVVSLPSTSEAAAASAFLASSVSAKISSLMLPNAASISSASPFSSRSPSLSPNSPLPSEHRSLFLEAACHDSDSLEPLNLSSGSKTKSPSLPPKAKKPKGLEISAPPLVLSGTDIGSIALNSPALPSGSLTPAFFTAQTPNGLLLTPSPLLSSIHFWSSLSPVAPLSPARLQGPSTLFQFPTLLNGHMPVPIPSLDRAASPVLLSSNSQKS
Procedure, shortened: as §1

ELF4 = ELF4 (Homo sapiens, UniProt Q99607 1-663)
ELF4, sequence (Q99607 whole entry): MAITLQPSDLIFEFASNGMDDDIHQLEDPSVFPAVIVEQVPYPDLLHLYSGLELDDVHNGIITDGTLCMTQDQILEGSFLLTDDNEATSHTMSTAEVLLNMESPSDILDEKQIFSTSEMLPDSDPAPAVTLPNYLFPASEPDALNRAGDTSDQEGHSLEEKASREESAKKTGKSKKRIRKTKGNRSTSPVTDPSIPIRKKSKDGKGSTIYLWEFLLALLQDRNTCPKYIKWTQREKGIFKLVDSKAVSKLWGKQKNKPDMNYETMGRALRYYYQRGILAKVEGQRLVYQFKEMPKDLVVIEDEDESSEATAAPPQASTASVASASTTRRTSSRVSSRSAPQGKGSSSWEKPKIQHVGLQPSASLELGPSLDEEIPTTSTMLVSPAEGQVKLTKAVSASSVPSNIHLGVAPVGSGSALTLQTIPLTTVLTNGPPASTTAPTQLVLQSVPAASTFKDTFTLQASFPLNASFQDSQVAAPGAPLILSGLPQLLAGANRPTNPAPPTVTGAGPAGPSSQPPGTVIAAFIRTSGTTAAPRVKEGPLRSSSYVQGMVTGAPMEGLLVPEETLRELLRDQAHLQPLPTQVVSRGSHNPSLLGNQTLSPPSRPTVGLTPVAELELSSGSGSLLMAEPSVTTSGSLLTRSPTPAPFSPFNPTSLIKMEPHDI
Procedure, shortened: as §1

ELK4 = target: T6, ELK4 (Homo sapiens, UniProt P28324-2 1-405)
T6 sequence: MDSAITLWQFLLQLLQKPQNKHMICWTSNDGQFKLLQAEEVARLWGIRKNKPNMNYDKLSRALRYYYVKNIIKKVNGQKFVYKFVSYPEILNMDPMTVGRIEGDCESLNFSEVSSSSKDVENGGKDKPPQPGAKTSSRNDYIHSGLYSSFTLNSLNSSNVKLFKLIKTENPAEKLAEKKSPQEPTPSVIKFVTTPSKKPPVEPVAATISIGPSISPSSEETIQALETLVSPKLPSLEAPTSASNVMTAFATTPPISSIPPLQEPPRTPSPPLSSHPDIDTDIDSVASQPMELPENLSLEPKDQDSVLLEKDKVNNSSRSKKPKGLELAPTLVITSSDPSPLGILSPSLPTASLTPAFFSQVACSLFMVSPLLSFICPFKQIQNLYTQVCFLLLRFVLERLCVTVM
Procedure, shortened: as §1

ETV2 = target: T7, ETV2 (Homo sapiens, UniProt O00321 1-342)
T7 sequence: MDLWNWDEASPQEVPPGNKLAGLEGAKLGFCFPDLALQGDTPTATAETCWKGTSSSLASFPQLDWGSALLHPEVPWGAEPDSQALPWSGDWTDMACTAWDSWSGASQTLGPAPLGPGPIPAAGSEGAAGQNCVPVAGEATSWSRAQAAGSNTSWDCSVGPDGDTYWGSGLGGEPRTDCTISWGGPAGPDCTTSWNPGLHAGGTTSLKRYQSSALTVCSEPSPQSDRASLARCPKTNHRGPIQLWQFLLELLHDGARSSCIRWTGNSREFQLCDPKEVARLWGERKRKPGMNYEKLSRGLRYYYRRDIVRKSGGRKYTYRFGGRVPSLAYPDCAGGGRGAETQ
Procedure, shortened: as §1

ELF3 = target: T8, ELF3 (Homo sapiens, UniProt P78545 1-371)
T8 sequence: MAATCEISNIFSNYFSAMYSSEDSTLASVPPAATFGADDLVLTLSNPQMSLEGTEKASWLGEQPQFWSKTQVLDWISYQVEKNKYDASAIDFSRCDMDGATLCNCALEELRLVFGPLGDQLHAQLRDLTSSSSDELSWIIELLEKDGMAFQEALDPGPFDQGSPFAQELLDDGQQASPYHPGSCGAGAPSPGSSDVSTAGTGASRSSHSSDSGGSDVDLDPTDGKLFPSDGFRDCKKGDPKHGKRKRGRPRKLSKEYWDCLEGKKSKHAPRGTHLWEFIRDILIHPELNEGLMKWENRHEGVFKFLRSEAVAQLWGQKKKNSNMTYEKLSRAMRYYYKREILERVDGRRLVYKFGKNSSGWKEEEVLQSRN
Procedure, shortened: as §1

ETV1 = ETV1 (Homo sapiens, UniProt P50549 1-477)
ETV1, sequence (P50549 whole entry): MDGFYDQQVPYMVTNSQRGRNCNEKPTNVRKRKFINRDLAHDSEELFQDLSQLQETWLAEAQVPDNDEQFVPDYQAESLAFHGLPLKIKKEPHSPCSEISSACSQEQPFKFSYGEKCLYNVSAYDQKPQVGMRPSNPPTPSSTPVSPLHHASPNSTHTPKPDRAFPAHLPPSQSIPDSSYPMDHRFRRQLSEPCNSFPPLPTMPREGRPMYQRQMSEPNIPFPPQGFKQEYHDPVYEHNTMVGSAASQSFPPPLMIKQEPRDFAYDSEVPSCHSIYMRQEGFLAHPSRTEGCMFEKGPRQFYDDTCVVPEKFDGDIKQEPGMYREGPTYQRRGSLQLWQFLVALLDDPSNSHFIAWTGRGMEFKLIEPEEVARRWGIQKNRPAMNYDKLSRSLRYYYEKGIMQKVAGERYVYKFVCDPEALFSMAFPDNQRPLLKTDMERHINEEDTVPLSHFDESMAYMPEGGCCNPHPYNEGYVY
Procedure, shortened: as §1

ETV3L = target: T9, ETV3L (Homo sapiens, UniProt Q6ZN32 1-361)
T9 sequence: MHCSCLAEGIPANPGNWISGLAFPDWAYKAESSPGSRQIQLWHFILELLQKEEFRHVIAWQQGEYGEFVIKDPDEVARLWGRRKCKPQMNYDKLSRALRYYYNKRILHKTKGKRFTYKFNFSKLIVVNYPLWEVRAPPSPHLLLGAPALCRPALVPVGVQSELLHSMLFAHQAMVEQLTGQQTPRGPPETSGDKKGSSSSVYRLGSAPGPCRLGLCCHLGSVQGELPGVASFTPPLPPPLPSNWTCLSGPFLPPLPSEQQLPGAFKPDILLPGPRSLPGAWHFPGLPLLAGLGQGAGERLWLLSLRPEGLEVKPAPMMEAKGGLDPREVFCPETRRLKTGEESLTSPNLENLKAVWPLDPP
Procedure, shortened: as §1

ETS2 = target: T10, ETS2 (Homo sapiens, UniProt P15036 1-469)
T10 sequence: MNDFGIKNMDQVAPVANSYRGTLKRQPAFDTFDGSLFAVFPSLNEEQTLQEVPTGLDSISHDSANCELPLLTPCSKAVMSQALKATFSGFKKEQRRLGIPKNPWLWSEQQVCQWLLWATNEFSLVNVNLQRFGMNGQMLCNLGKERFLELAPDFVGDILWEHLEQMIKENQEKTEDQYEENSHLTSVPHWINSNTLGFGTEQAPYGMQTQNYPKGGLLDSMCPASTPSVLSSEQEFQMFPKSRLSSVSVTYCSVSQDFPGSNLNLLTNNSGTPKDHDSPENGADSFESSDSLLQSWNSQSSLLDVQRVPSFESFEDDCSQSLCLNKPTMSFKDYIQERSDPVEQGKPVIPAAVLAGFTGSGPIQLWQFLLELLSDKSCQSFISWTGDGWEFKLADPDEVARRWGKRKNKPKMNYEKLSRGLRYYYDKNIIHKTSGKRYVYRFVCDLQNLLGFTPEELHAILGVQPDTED
Procedure, shortened: as §1

ETV7 = target: T11, ETV7 (Homo sapiens, UniProt Q9Y603 1-341)
T11 sequence: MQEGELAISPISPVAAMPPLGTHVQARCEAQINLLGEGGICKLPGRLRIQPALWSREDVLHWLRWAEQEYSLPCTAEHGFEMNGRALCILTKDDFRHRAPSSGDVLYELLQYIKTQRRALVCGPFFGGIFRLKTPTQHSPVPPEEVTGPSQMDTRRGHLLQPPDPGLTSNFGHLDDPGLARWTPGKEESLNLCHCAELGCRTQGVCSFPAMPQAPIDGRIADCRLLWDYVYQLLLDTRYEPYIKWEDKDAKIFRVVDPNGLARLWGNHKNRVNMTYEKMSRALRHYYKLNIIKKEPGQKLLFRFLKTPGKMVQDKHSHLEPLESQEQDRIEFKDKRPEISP
Procedure, shortened: as §1

ETV3 = target: T12, ETV3 (Homo sapiens, UniProt P41162-2 1-143)
T12 sequence: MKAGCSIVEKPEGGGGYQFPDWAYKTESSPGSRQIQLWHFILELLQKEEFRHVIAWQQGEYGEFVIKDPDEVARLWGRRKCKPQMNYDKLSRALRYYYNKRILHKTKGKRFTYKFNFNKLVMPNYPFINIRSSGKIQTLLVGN
Procedure, shortened: as §1

ETV6 = ETV6 (Homo sapiens, UniProt P41212 1-452)
ETV6, sequence (P41212 whole entry): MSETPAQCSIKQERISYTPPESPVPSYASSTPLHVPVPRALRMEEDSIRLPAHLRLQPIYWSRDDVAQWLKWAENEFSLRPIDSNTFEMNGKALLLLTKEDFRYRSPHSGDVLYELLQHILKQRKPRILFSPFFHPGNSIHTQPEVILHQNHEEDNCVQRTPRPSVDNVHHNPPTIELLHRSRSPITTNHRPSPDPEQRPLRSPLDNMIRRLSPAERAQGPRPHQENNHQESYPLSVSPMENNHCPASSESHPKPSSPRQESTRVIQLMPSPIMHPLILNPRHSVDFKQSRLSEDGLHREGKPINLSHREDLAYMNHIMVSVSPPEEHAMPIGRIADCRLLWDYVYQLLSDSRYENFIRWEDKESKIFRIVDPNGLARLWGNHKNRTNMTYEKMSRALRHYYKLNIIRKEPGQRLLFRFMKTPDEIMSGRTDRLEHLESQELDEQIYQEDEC
Procedure, shortened: as §1

In the case of CGCGAT, the binding signal (FLI1) is reported as 1.02 fold enrichment (6-mer frequency, TF over GST control), the binding signal (ELK1) is reported as 1.07 fold enrichment (6-mer frequency, TF over GST control) and the binding signal (GABPA) is reported as 1.09 fold enrichment (6-mer frequency, TF over GST control). The binding signal (ERG) was 1.09 fold enrichment (6-mer frequency, TF over GST control), the binding signal (ELF1) was 1.06 fold enrichment (6-mer frequency, TF over GST control) and the binding signal (SPIB) was 1.03 fold enrichment (6-mer frequency, TF over GST control). The binding signal (ELK3) was 1.07 fold enrichment (6-mer frequency, TF over GST control), the binding signal (ELF4) was 1.07 fold enrichment (6-mer frequency, TF over GST control) and the binding signal (ELK4) was 1.22 fold enrichment (6-mer frequency, TF over GST control). The binding signal (ETV2) was 1.17 fold enrichment (6-mer frequency, TF over GST control), the binding signal (ELF3) was 1.15 fold enrichment (6-mer frequency, TF over GST control) and the binding signal (ETV1) was 1.08 fold enrichment (6-mer frequency, TF over GST control). The binding signal (ETV3L) was 1.06 fold enrichment (6-mer frequency, TF over GST control), the binding signal (ETS2) was 1.07 fold enrichment (6-mer frequency, TF over GST control) and the binding signal (ETV7) was 1.05 fold enrichment (6-mer frequency, TF over GST control). The binding signal (ETV3) was 1.08 fold enrichment (6-mer frequency, TF over GST control) and the binding signal (ETV6) was 1.05 fold enrichment (6-mer frequency, TF over GST control).
